Compound activity (PubChem BioAssay)
TRAIL sens C8 – sensitizes caspase-8 expressing cells to TRAIL | NB7+C8 cells + TRAIL, ATPlite viability luminescence | inhibition (viability loss, TRAIL sensitization), % at 10 µM | 360,000 tested, 1% active | AID 624354;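 active = compounds causing at least 50% loss of cell viability in the single-dose screen, relative to plate controls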
KKLEB tox – CF airway cell cytotoxicity counter-screen; activity change (cytotoxicity), % at 5 µM; AID 602141; 360,000 tested, 0.36% active; KKLEB CF airway cells viability, ATPlite luminescence, overnight; stronger effect = lower value; cells stimulated with P. aeruginosa culture filtrate;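 active = corrected activity change at or below -50% at 5 µM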
HIF-2a block – inhibitors of HIF-2a; 786-0 RCC cells HIF-2a reporter, luciferase luminescence, overnight; inhibition, % at 18.8 µM; 360,000 tested, 0.72% active;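 active = inhibition of the luminescence signal of 40% or more relative to plate controls, in a single-dose primary screen at 18.75 µM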
CF NFkB block – inhibitors of cystic fibrosis induced NF-kB; KKLEB NF-kB-GFP reporter, PAF-induced, GFP fluorescence overnight; inhibition, % at 5 µM; 360,000 tested, 0.86% active;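 active = at least 50% inhibition at 5 µM, scaled per plate between neutral and stimulator controls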;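 also: PAF is a Pseudomonas aeruginosa culture filtrate used as stimulus; plate controls were PAF-stimulated DMSO wells for no effect and unstimulated DMSO wells for full effect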
PPC-1+TRAIL kill – PPC-1 cancer cell killing with TRAIL present; PPC-1 cells + TRAIL, ATPLite viability luminescence; cell killing (% activity), % at 4 µM or 5 µM; 220,000 tested, 0.41% active; AID 1443;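 active = cell killing above 50% in the first pass at 4 µM, then a duplicate retest at 5 µM averaging 50% or more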;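 also: plate controls were cells with TRAIL plus DMSO for no effect and medium-only wells lacking cells for full effect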
Peg3 promoter – reduces Peg3 promoter-driven luciferase expression in HeLa; HeLa PEG-Prom luciferase reporter, luminescence, overnight; inhibition, % at 20 µM; 360,000 tested, 1.7% active; AID 588405;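 active = inhibition of at least 50% at 20 µM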
* hit, by the source's call; · = no result shown. An excerpt weighted towards active compounds, which were near 3.1% of everything screened.

SMILES	TRAIL sens C8	KKLEB tox	HIF-2a block	CF NFkB block	PPC-1+TRAIL kill	Peg3 promoter
Cc1ccc2nc(-c3ccc(NC(=S)NC4CC(C)(C)NC(C)(C)C4)cc3)sc2c1	25	-44	-195	38	16	105*
CC(C)c1ccc(-c2c(C#N)c(N)nc(SCC(=O)N3CCCCCC3)c2C#N)cc1	·	·	·	·	9	·
CCC(=O)Nc1cccc2cccnc12	3	-33	6	3	24	2
CC(Nc1c([N+](=O)[O-])c(=O)oc2ccccc12)C(Cl)c1ccccc1 (stereo not drawn)	14	4	25	-8	-9	50*
Cn1nnnc1Sc1ccc([N+](=O)[O-])cc1Cl	-16	-2	14	17	29	11
S=C1Cc2ccccc2N1	60*	18	22	-7	22	95*
CCOC(=O)c1sc(Nc2nc3c(OC)cccc3s2)cc1C	8	-5	-223	-13	-9	77*
CCOC(=O)N1CCN(S(=O)(=O)c2ccc(C(=O)Nc3sc4c(c3C(N)=O)CCN(CC)C4)cc2)CC1	-14	-7	-8	22	·	76*
C/C(=N\NC(=O)c1ccncc1)c1cccc(NC(=O)c2ccc(C(C)(C)C)cc2)c1	80*	-37	-206	14	·	-41
N#CC1=C(N)N2C(=C(C#N)C1c1cccc(Br)c1)Nc1ccccc12 (stereo not drawn)	53*	-50*	3	42	28	40
O=C(O)COc1ccccc1/C=N/Nc1ccc(S(=O)(=O)N2CCOCC2)cc1[N+](=O)[O-]	-4	8	18	-8	14	68*
O=C1CN(S(=O)(=O)c2cccc(Br)c2)CCN1	-12	6	-1	30	·	0
CCc1ccc(C2=NN(c3ccc(S(N)(=O)=O)cc3)C(c3ccc(F)cc3)C2)cc1 (stereo not drawn)	-5	-9	-22	-2	6	67*
Cc1cccc2cc(C(c3nnnn3Cc3ccccc3)N3CCN(C)CC3)c(=O)[nH]c12 (stereo not drawn)	-7	-15	4	-7	9	4
O=C1/C(=C/Nc2ccc3c(c2)OCO3)CCc2ccccc21	86*	-53*	-28	-18	27	10
CC1(Cc2cc(Cl)ccc2C(F)(F)F)C(=O)Nc2ccc(-c3ccc(F)c(Cl)c3)cc21 (stereo not drawn)	4	-13	6	16	·	20
Cc1sc(NC(=O)CCCC(=O)O)c(C(N)=O)c1-c1ccccc1	12	-4	78*	15	-9	-74
COc1ccc(/C=C2\SC(=NCc3ccccc3)NC2=O)cc1	2	-39	-19	32	16	-19
COCCN1C(=O)c2oc3ccccc3c(=O)c2C1c1cccc(O)c1 (stereo not drawn)	5	4	-9	-16	6	13
CCCCn1c(N)c(N(CCOC)C(=O)c2ccc(-n3c(C)ccc3C)cc2)c(=O)[nH]c1=O	-21	4	5	-2	·	8
CCCNC(=O)N[C@H]1C=C[C@H](CC(=O)OC)O[C@@H]1CO	-1	·	14	·	·	·
C(=N\Nc1nc(-c2ccccc2)cs1)/c1ccncc1	10	17	-236	-24	31	-239
CCc1ccc2oc(-c3cc(N)ccc3Cl)nc2c1	47*	-9	-5	-8	43	-33
CN(C)C(=O)CSc1ncnc2scc(-c3ccccc3)c12	-5	-5	13	9	-1	13
COc1ccc(N/N=C(\C#N)C(=N)SCc2ccccc2)cc1	-2	-14	10	78*	1	42
SMILES	TRAIL sens C8	KKLEB tox	HIF-2a block	CF NFkB block	PPC-1+TRAIL kill	Peg3 promoter
CC[C@]12C(=O)N(C)C[C@H]([C@@H]3C(=O)N(C)C(=O)[C@@H]31)N2C(=O)c1ccc(Cl)cc1	-2	-12	5	8	·	-6
CCCn1nc(C(=O)NNC(=O)CCCOc2ccc(OC)cc2)c2ccccc2c1=O	6	-8	14	10	·	9
Cc1cc(C)c(C)c(S(=O)(=O)N2CCN(CC(=O)c3c(N)n(Cc4ccccc4)c(=O)n(C)c3=O)CC2)c1C	61*	0	-8	10	20	5
Nc1ccc2oc(-c3ccccc3Cl)nc2c1	47	6	14	-22	42	-141
COc1ccc(NC(=O)CSc2nnc(-c3cnccn3)n2C)cc1OC	-4	5	7	-13	·	9
C=C(C)COc1ccc2c(c1)CCC1C2CCC2(C)C(=O)C(=NO)CC12 (stereo not drawn)	33	-42	14	64*	·	71*
C/C(=N\NC(=O)C1CCCC1)c1ccc(Cl)cc1	-7	-7	-31	24	·	-50
CC1=C(/C=C/C(=O)O)C(C)(C)CCC1	-4	-16	4	8	-13	10
CCN(CC)S(=O)(=O)c1ccc(N2CCN(C)CC2)c(NC(=O)COc2ccc(F)cc2Cl)c1	5	-11	8	-6	·	-17
CCc1ccc(NC(=S)NC2CCN(Cc3ccccc3)CC2)cc1	-3	4	-12	-5	12	12
O=C(NCc1ccncc1)[C@@H]1CCCN1C(=O)[C@H]1CCCN1C(=O)c1c(F)cccc1F	3	·	-5	·	·	·
COc1cc(C2CC(=O)Nc3ccccc3S2)cc(OC)c1OC (stereo not drawn)	2	-5	11	-14	-7	51*
CCCCN1C(=O)/C(=C/C=C2\Oc3ccccc3N2CC)SC1=S	-1	-10	-17	-114	-6	-1
COc1ccc(-n2c(C)cc(C(=O)CCl)c2C)cc1	-33	-17	40*	0	12	101*
Cc1ccc(-c2cc(C(=O)N/N=C/c3c(C)nn(-c4ccccc4)c3C)n[nH]2)s1	-23	-23	-11	57*	11	3
CCOC(=O)c1cnc(-n2nc(C)cc2C)nc1NC1CCCC1	13	-24	10	-15	28	18
CC(C)(C)C(=O)N1CCN(c2ccc(NC(=O)c3ccco3)cc2)CC1	11	-1	-24	1	·	-28
COc1ccc(-c2ccc(CN3C(CC(C)C)C(=O)N(Cc4cn(Cc5ccco5)nn4)CCS3(=O)=O)cc2)cc1OC (stereo not drawn)	-8	2	10	31	·	-6
CCOc1ccc(OCCC(=O)OCC(=O)N2CCN(S(=O)(=O)c3ccc(Cl)cc3)CC2)cc1	3	-13	30	84*	·	30
c1nc(SSc2ncnc3nc[nH]c23)c2[nH]cnc2n1	73*	5	-76	-14	·	37
C[C@]12CC[C@@H]3c4cc(O)c(O)cc4CC[C@H]3[C@@H]1CC[C@@H]2O	13	16	5	55*	-4	5
Cc1cc(C)nc(NC(=NCCc2c[nH]c3ccccc23)NC(=O)Nc2ccc(Cl)c(Cl)c2)n1	-3	1	15	9	12	19
Cc1ccc2c(c1)-c1nc3ccccc3cc1C2=NC1CCCCC1	51*	8	-242	-20	25	-143
Cc1nc(N)nc(N)c1-c1ccc(Cl)c(Cl)c1	82*	-10	22	10	·	23
